Sampled rows, rich in hits. Any-hit rate of the full collection: about 21%.
CYP2C9 inhib: human CYP2C9 inhibition. CYP2C9 Supersomes, luciferin-H conversion, luminescence. inhibition, % at 5 µM. actives 20% (n = 96,000). AID 777;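 active means blocking of liver enzyme CYP2C9 beyond about 50% at 5 µM, limit read from the data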
CYP2C19 inh: blocks human cytochrome P450 2C19; AID 778; inhibition, % at 5 µM; CYP2C19 Supersomes, luciferin-H EGE luminescence, 30 min; actives 21% (n = 96,000); P33261;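 active means CYP2C19 inhibition above a set limit at 5 µM in the primary screen, cut at about 50% in these data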;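 further: plate controls were negative control wells for no effect and 2.5 mM tranylcypromine positive control for full effect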
Target sequence (P33261 whole entry, looked up): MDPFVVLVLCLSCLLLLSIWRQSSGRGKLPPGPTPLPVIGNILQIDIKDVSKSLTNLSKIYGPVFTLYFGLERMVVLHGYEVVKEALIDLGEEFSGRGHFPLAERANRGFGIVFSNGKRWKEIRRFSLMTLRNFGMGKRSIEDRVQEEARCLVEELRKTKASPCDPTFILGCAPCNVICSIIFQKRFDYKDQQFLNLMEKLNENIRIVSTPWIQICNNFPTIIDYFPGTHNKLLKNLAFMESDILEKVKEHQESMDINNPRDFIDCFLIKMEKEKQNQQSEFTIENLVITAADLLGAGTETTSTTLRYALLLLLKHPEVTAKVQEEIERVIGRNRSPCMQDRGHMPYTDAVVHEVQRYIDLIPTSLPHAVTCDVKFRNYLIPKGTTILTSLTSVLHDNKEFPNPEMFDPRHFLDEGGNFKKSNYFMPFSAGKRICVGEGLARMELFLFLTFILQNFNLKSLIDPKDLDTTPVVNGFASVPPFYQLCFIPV
MRP resist rev: MRP-mediated drug resistance reversal; H69AR cells + 2 uM doxorubicin, CellTiter-Glo, 72 h; differential viability (reversal), % at 10 µM; actives 0.04% (n = 85,000);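 active means viability drop by adding the cancer drug above about 55%, with treated viability meeting a 40% cutoff, limit read from the data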;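 further: viability without doxorubicin minus viability with 2 µM doxorubicin for each compound; larger differential means the compound sensitizes cells more to doxorubicin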
CYP2C19 activ: cytochrome P450 2C19 (human) activation. P33261. recombinant CYP2C19, luciferin-H EGE luminescence; hits give high values; 0 = fully inhibited enzyme, 1 = untreated enzyme. activation factor at 5 µM. 96,000 tested, under 10 active;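 active means activation factor of at least 2 at 5 µM in the primary screen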;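 further: 0 = wells with 2.5 mM tranylcypromine and 1 = vehicle-only wells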
CYP2C9 activ: CYP2C9 (human) activation; activation factor at 5 µM; recombinant CYP2C9, luciferin-H conversion, luminescence; hits give high values; factor 1 = untreated enzyme, 0 = blocked; actives 1.4% (n = 96,000); P11712;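 active means activation factor of 2 or more for CYP2C9 at a 5 µM dose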;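 further: 0 = sulfaphenazole-blocked wells and 1 = vehicle-only wells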
MRP1 act: activates MRP-1. H69AR cells + doxorubicin, viability rescue, CellTiter-Glo. viability increase, % at 10 µM. AID 799. actives 0.61% (n = 140,000);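 active means viability gain under doxorubicin at or above a set limit, the compound median plus 3 SD, cut at about 4.7% in these data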;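 further: MRP-1 overexpressing cells given doxorubicin 25 µM after compound pretreatment; 18-22 h compound pretreatment then 72 h with doxorubicin before readout; 0% = doxorubicin-only wells and 100% = vehicle-treated cells without doxorubicin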
* hit, by the source's call; x = no result given.

SMILES | CYP2C9 inhib | CYP2C19 inh | MRP resist rev | CYP2C19 activ | CYP2C9 activ | MRP1 act
C=CCNc1nc(-c2c(C)nc3sccn23)cs1 | x | x | 1.0 | x | x | 0.2
CCc1cc(=O)oc2c(C)c(O)c(CN(C)C)cc12 | 3.7 | -0.8 | -13.9 | 1 | 1 | -3.6
CCOC(=O)N1CCN(S(=O)(=O)c2cc(Cl)c(OC)cc2Cl)CC1 | x | x | 6.2 | x | x | -1.7
CCOC(=O)CC(=O)CSc1nc(N)c(C#N)c(-c2ccc(F)cc2)c1C#N | 52.9* | 62.2* | 6.4 | 0.4 | 0.5 | -0.7
O=C1C2C3c4ccccc4C(Br)(c4ccccc43)C2C(=O)N1c1ccccc1O (stereo unspecified) | x | x | x | x | x | -2.5
O=C(Cn1cncc1-c1ccc([N+](=O)[O-])cc1)Nc1cccc2ccccc12 | x | x | x | x | x | 0.9
CCN1CCCC1CN(Cc1cc2cc(OC)ccc2[nH]c1=O)C(=O)NCc1ccccc1 (stereo unspecified) | 27.6 | 12.1 | x | 0.9 | 0.7 | 0.1
COc1ccccc1NC(=S)NC1CCCCCC1 | x | x | x | x | x | -4.3
CCOC(=O)CSc1ccc(S(=O)(=O)N(C)C2CCCCC2)cc1[N+](=O)[O-] | 88.2* | 64.5* | -1.6 | 0.4 | 0.1 | -0.6
Cc1ccc(/C(O)=C2\C(=O)C(=O)N(c3cc(C)on3)C2c2cccc(Br)c2)cc1 (stereo unspecified) | 35.0 | -5.6 | x | 1.1 | 0.7 | -1.3
CC1C(c2ccccc2)C(C#N)(C#N)C2(C#N)C(=O)NC1(N)C2C (stereo unspecified) | 34.4 | 98.2* | 24.7 | 0 | 0.7 | -1.2
COCCn1c(SCC(=O)NCC2CCCO2)nc2c(c1=O)SC(C)C2 (stereo unspecified) | -2.0 | -3.5 | 5.0 | 1 | 1 | -1.6
C=CCNc1oc(COc2ccc(C)cc2)nc1C#N | 27.0 | 65.4* | -10.3 | 0.3 | 0.7 | 0.2
Cc1sc2nc(CN(Cc3cccs3)C(=O)NC3CCCCC3)[nH]c(=O)c2c1C | 96.5* | 96.9* | x | 0 | 0 | -6.0
O=C(Nc1cccnc1)Nc1ccc(F)c(Cl)c1 | 75.9* | 85.0* | 2.5 | 0.2 | 0.2 | -1.0
O=C(NCCCn1ccnc1)c1cn(-c2ccccc2)nc1-c1ccccc1 | 93.9* | 64.1* | -3.8 | 0.4 | 0.1 | -1.9
COc1cc(C(=S)N2CCOCC2)ccc1OC(=O)c1cc([N+](=O)[O-])c(C)c([N+](=O)[O-])c1 | x | x | x | x | x | -3.3
Cc1cc(C)c2cc(CN(Cc3ccco3)C(=O)NCc3ccccc3)c(=O)[nH]c2c1 | 55.4* | 28.1 | 7.2 | 0.7 | 0.4 | -4.0
O=C(/C=C/c1ccccc1)C1C(=O)c2ccccc2C1=O | x | x | x | x | x | -2.4
CCC(=NCCN1CCNCC1)C1=C(O)CC(C)(C)CC1=O | -21.9 | -17.5 | 0.2 | 1.2 | 1.2 | -0.9
CC1CCN(S(=O)(=O)c2cc(Br)cc(C(=O)NC3=NCCS3)c2)CC1 | 45.0 | 67.8* | 10.5 | 0.3 | 0.6 | 1.1
CC(OC(=O)c1ccc(S(=O)(=O)NCc2ccco2)cc1)C(=O)Nc1ncc(Cl)cc1Cl (stereo unspecified) | x | x | x | x | x | -1.1
CC(NC(=O)C1CCCN(C(=O)N(C)C)C1)c1ccccc1 (stereo unspecified) | 52.7* | 28.7 | -4.4 | 0.7 | 0.5 | -1.7
COC(=O)c1c(NC(=O)CN2CCN(c3cccc(Cl)c3)CC2)sc(C)c1C | x | x | x | x | x | -0.3
O=C(Nc1ccc(N2CCOCC2)c(F)c1)c1ccncc1 | 64.9* | 52.0* | 7.2 | 0.5 | 0.4 | 1.7
SMILES | CYP2C9 inhib | CYP2C19 inh | MRP resist rev | CYP2C19 activ | CYP2C9 activ | MRP1 act
COc1ccc(-c2nn3c(COc4ccccc4)nnc3s2)cc1OC | 57.5* | 28.4 | -1.0 | 0.7 | 0.4 | -0.6
COc1ccc(S(=O)(=O)Nc2nc(C(F)(F)F)cs2)cc1 | 98.0* | 35.3 | 8.7 | 0.6 | 0 | -0.8
CCC1CCCCN1S(=O)(=O)c1ccc(S(=O)(=O)N(Cc2cccs2)C2CC2)cc1 (stereo unspecified) | 71.3* | 69.4* | 1.1 | 0.3 | 0.3 | -3.0
O=C(NCCO)c1ccc2nc(-c3ccco3)c(-c3ccco3)nc2c1 | 2.8 | 9.5 | -6.3 | 0.9 | 1 | -0.9
CCC(=O)Nc1cccc(NC(=S)NC(=O)c2ccccc2Cl)c1 | -154.4 | 28.1 | x | 0.7 | 2.5* | -2.6
O=C(OCC(=O)N1CCc2ccccc21)c1ccccc1 | 6.1 | 24.8 | -0.2 | 0.8 | 0.9 | 1.3
O=S(=O)(Nc1cc(Sc2cccc3cccnc23)c(O)c2ccccc12)c1ccccc1 | x | x | x | x | x | -5.1
COC(=O)C1=C(N)OC2=C(C(=O)CC(C)(C)C2)C1c1ccoc1 (stereo unspecified) | 54.6* | 47.1 | 31.5 | 0.5 | 0.5 | -0.3
COc1ccc(/C(O)=C2/C(=O)C(=O)N(CCCN(C)C)C2c2cccc(Cl)c2)cc1OC (stereo unspecified) | x | x | -6.9 | x | x | 2.9
COc1cccc(CN(C(=O)c2cc3ccccc3oc2=O)C2CC2)c1 | -135.9 | 79.4* | 16.0 | 0.2 | 2.4* | 0.8
COc1ccc(C(=O)C/C(=C\C(=O)c2ccc(C)cc2)c2ccccc2)cc1 | 74.2* | 47.8 | x | 0.5 | 0.3 | -2.7
Cc1ccc2c(C)nc(Nc3nc(CSc4nc5ccccc5[nH]4)cc(=O)[nH]3)nc2c1 | 47.1 | 44.7 | x | 0.6 | 0.5 | -1.1
CSC(=NNC(=O)c1ccc(O)cc1)SC | 10.5 | 10.1 | x | 0.9 | 0.9 | -0.2
COC(=O)c1sc(S(=O)(=O)NCc2ccccc2)c(C(=O)OC)c1C | 60.0* | 83.4* | 17.3 | 0.2 | 0.4 | -2.6
CN1CCN(C(=O)CN(c2cccc(Cl)c2)S(=O)(=O)c2ccccc2)CC1 | 30.7 | 6.8 | -9.9 | 0.9 | 0.7 | -0.6
Cn1c(=O)c2ncn(CC(=O)Nc3cc(C(F)(F)F)ccc3N3CCOCC3)c2n(C)c1=O | 56.8* | 40.8 | 9.7 | 0.6 | 0.4 | -6.1
Cc1ccc2nc(NC(=O)CSc3nncc(=O)n3N)sc2c1 | x | x | x | x | x | -4.5
CCOc1ccccc1N1CCN(C2=C(NS(=O)(=O)c3cccs3)C(=O)c3ccccc3C2=O)CC1 | 99.7* | 92.0* | -16.8 | 0.1 | 0 | -3.1
COc1cccc(-c2nnc3sc(C4CCCCC4)nn23)c1 | 78.2* | 84.1* | 2.8 | 0.2 | 0.2 | -2.6
Cc1ccc2c(CC(=O)N3CCN(S(=O)(=O)c4cccs4)CC3)coc2c1 | 79.6* | 92.4* | x | 0.1 | 0.2 | -1.9
O=C(c1cc(-c2ccccc2Cl)on1)N1CCN(C(=O)c2ccco2)CC1 | -119.2 | 31.8 | -20.4 | 0.7 | 2.2* | -0.3
COc1ccccc1C(=O)NCC(=O)N/N=C/c1cc(Br)ccc1OC(=O)/C=C\c1ccco1 | x | x | x | x | x | 1.1
CC(C)CCn1c(Sc2nc3ccccc3o2)nc2c1c(=O)[nH]c(=O)n2C | x | x | x | x | x | -4.8
COc1ccccc1/C=C/C(=O)OCC(=O)Nc1cc(C(F)(F)F)ccc1N1CCOCC1 | x | x | x | x | x | -5.1
CSc1nsc(SCC(=O)Nc2cccc(C(C)=O)c2)n1 | 51.2* | 31.6 | -8.5 | 0.7 | 0.5 | -1.3
CCOC(=O)CSc1cccc2cccnc12 | x | x | -0.1 | x | x | -4.8
Cc1ccc2nc(NC(=O)CCn3c(=O)sc4ccccc43)sc2c1 | 57.6* | -17.7 | 16.8 | 1.2 | 0.4 | -1.0
CCCn1nnnc1-c1cc(Cl)cc(Cl)c1 | -6.5 | 15.3 | x | 0.8 | 1.1 | -2.1

Screening results (PubChem BioAssay)
